Screens as filed in PubChem BioAssay.
A selection: hits, their analogues and other compounds. The true share with any hit is near 1.1%.
MsrA inhibitor: inhibits bovine methionine sulfoxide reductase A. purified bovine MsrA, absorbance read-out. inhibition, % at 15.5 µM. hit rate 0.75% among 360,000. AID 651718; in the data active means inhibition above about 4.5%;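 further: 0% = vehicle wells with enzyme and 100% = reference inhibitor wells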
MsrA act: activates bovine MsrA enzyme. purified bovine MsrA, absorbance read-out. activation, % at 10.6 µM. hit rate 0.3% among 360,000. AID 602163; in the data active means activation above about 7.5%;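 further: 0% = vehicle and 100% = reference activator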
PKA-R2B act: PKA-R2B complex activation; PKA-R2B holoenzyme dissociation, Cy5-IP20 fluorescence polarization; R2B truncated from residue 108, S112A mutant; 0% DMSO only, 100% 113 µM cGMP; AID 504700; hit rate 0.079% among 340,000; P22694+P31323; activation, % at 11.4 µM;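 active means activation above a cutoff set at the mean over all compounds plus 3 SD, cut at about 18% in these data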;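 further: higher means more holoenzyme dissociation and a rise in polarization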
Target sequence (P31323 whole entry, looked up, other chains not shown, the tested form may be a part): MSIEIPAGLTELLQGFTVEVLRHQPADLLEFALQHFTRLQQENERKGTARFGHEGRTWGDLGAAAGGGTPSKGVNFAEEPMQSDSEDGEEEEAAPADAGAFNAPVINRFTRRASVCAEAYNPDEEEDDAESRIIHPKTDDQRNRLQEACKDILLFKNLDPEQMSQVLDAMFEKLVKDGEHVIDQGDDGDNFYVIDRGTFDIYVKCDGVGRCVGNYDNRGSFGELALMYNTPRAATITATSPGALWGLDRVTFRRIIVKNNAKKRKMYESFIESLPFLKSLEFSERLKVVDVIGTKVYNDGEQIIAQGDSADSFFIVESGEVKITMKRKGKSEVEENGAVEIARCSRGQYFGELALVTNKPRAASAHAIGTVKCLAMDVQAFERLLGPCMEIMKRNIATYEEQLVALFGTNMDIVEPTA
PKA-R1A act: PKA-R1A complex activation; hit rate 0.083% among 340,000; P00514+P68181; AID 504707; activation, % at 11.4 µM; PKA-R1A dissociation, Cy5-IP20 fluorescence polarization; scaled: DMSO 0%, 113 µM cGMP 100%;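 active means percent activation above the mean of all tested compounds plus 3 SD, cut at about 19% in these data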;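 further: higher means more PKAc released from R1A so a rise in polarization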
MsrA activ conf: confirmation of bovine methionine sulfoxide reductase A activators. shares compounds with MsrA act. purified bovine MsrA, absorbance read-out. activation, % at 10.6 µM. hit rate 12% among 1,000; in the data active means activation above about 4%;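 further: enzyme coupled to thioredoxin and thioredoxin reductase with NADPH; 0% = vehicle wells and 100% = reference activator wells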
The depositor's hits bear a star; / = no result shown.

SMILES	MsrA inhibitor	MsrA act	PKA-R2B act	PKA-R1A act	MsrA activ conf
COc1ccc(CCNC(=O)C2CCN(S(=O)(=O)c3ccc(OC)c(OC)c3)CC2)cc1OC	-1	-2	-2	1	/
CC(CC(=O)N(C)CC(=O)Nc1ccc(N2CCOCC2)cc1)c1ccccc1 (centres undefined)	1	-4	-4	-4	/
COc1ccc(/C=C/C(=O)NCC2COc3ccccc3O2)c(OC)c1 (centres undefined)	3	-6	7	-7	/
Fc1ccccc1/C=N/n1c(COc2ccccc2)n[nH]c1=S	0	9.9*	3	4	1
COC(=O)Cn1nnc(N2CCOCC2)n1	-1	8.0*	/	/	1
Cc1nnc(N/N=C/c2cccc(C(F)(F)F)c2)n1N	-1	13*	-6	5	1
Nc1[nH]c(C(=O)c2ccc(Br)cc2)c(-c2ccc(Cl)cc2Cl)c1C(=O)NCCc1c[nH]c2ccccc12	2	/	/	/	/
C=CCn1cccc(C(=O)Nc2ccc(Cl)cc2)c1=O	2	7.8*	1	13	-4
COc1cccc(C(=O)N[C@@H](CC(C)C)C(=O)N2CCC[C@H]2C(=O)NCc2ccccc2)c1	0	/	/	/	/
CN1OC[C@@H]2CN(C(=O)CCc3ccccc3)[C@H](c3ccc(N4CCCCC4)cc3)C[C@@H]21	2	-10	/	/	/
O=[N+]([O-])c1cc(Br)c(O)c(C=Nc2ccc(N3CCOCC3)cc2)c1	1	10*	-67	-64	7.8*
N#C/C(=C\N1CCN(Cc2ccc3c(c2)OCO3)CC1)c1nc2ccccc2s1	2	-2	-5	-9	/
Cc1ccc(-c2csc3n[nH]c(=S)n23)cc1	-1	12*	-5	-10	2
CN(C(=O)c1ccc(NC(=O)Cc2cccc(NC(=O)C3CCCN(C(=O)C4CC4)C3)c2)cc1)C1CCCC1 (centres undefined)	-1	8.3*	1	1	-1
FC(F)(F)c1cccc(-c2nc3nc(Cl)c(Cl)nc3[nH]2)c1	/	12*	-14	-2	-4
Nc1oc2ccccc2c1C(=O)Cc1ccccc1O[C@@H]1O[C@H](CO)[C@@H](O)[C@H](O)[C@H]1O	0	13*	-5	-7	2
N#Cc1ccc(C(=O)NCC2CCN(C(=O)C(=O)c3cccs3)CC2)cc1	1	/	/	/	/
C/C(CC(=O)NC12CC3CC(CC(C3)C1)C2)=N\NC(=O)c1cnccn1	1	14*	1	-5	-1
CCOC(=O)CC(NC(=O)c1cccc2c1C(=O)N(Cc1cccnc1)C2)c1ccc(OCC)c(OC)c1 (centres undefined)	-1	8.6*	-4	-2	3
COCCN(CC(=O)Nc1cccc(C)c1C)C(=O)Cc1ccsc1	2	-5	-3	-2	/
CCN(CC(=O)NCc1ccc(Cl)cc1)CC(=O)NC1(C#N)CCCC1	0	-4	-12	2	/
CCOc1ccc(NC(=O)CN2C(=O)NC(CCSC)C2=O)cc1 (centres undefined)	0	-1	5	-7	/
CC(C)OP(=O)(OC(C)C)C(C)NC(=O)Cc1ccccc1 (centres undefined)	0	17*	-3	-9	0
COc1cc(NC(=O)CC[C@H]2O[C@@H](n3cnc4c(NC(=O)c5ccccc5)ncnc43)[C@H](O)[C@@H]2O)cc(OC)c1OC	0	-1	/	/	/
O=C(O)c1ccccc1NS(=O)(=O)c1cccc(-n2sc3ccccc3c2=O)c1	1	7.7*	-7	-3	3
SMILES	MsrA inhibitor	MsrA act	PKA-R2B act	PKA-R1A act	MsrA activ conf
COc1ccc(-c2cc(-c3ccccc3)nc(N3CCCC3)n2)cc1OC	0	8.0*	-5	-8	-1
CN(CC(=O)Nc1ccccc1Cl)C(=O)COC(=O)c1ccc([N+](=O)[O-])s1	1	12*	-11	-5	2
CCOCCC(=O)Nc1ccc2c(c1)c(=O)n(C)n2-c1ccccc1F	0	10*	/	/	0
COc1cccc(-c2cc(CNC(=O)[C@H]3O[C@@H](n4cnc(C(N)=O)n4)[C@H](O)[C@@H]3O)no2)c1	1	/	/	/	/
CCOc1ccccc1CNC(=O)c1cc2oc3ccccc3c2n1CC	0	8.1*	-1	-4	-4
CCOc1c(CNc2nnnn2C)cccc1OC	0	-4	3	-12	/
Nc1[nH]c(C(=O)c2ccc(Br)cc2)c(-c2ccccc2)c1C(=O)NCCc1c[nH]c2ccccc12	0	/	/	/	/
C=CCn1c(COc2ccc(Cl)cc2)nnc1SCC(=O)NCC(=O)OCC	1	8.2*	0	0	0
Cc1ccc(C(=O)Nc2nccc(C)n2)cc1	-1	8.7*	3	1	-1
C=CCOc1ccc(Oc2cc(C)nc(SC)n2)nn1	0	13*	1	-14	-3
C=CCN=C1NC(c2cccc(F)c2)C(C(=O)OC)=C(C)N1Cc1ccccc1C(F)(F)F (centres undefined)	-1	/	/	/	/
CCn1c(SCC(=O)N2CCN(S(=O)(=O)c3ccccc3)CC2)nnc1-c1cccs1	1	9.6*	-5	2	-1
O=C(CCCc1ccccc1)NCCC1=CCCCC1	1	8.5*	-7	-2	-2
COc1ccc(S(=O)(=O)Nc2ccc3c(c2)C(=O)N([C@H](C)CO)C[C@H](C)[C@@H](CN(C)C(=O)Nc2c(C)noc2C)O3)cc1	-1	-4	-3	-11	/
O=S(=O)(Nc1cc(Sc2cccc3cccnc23)c(O)c2ccccc12)c1ccc(F)cc1	2	/	/	/	/
CN(Cc1ccc2c(c1)CCCN2C)C(=O)[C@@H](Cc1ccccc1)NC(=O)[C@H]1O[C@@H](n2ccc(=O)[nH]c2=O)[C@H](O)[C@@H]1O	-1	/	/	/	/
Cc1cccc(C(=O)N2CCC(C)(C(=O)NS(=O)(=O)C3CC3)C2)c1C (centres undefined)	-2	-1	/	/	/
Cc1nc2cc3c(=O)n(C)cnc3cc2n1Cc1ccccc1	1	-12	2	2	/
CN(C(=O)[C@H]1O[C@@H](n2cnc3c(=O)[nH]c(N)nc32)[C@H](O)[C@@H]1O)C1CCCCC1	0	/	/	/	/
O=c1[nH]cccc1-c1nc2ccccc2n1Cc1ccc(F)cc1	1	15*	-1	-4	-3
COc1ccc(N=Cc2c(O)[nH]c3ccccc23)cc1	3	-2	-1	4	/
c1ccc2[nH]c3cc4ncnc4cc3nc2c1	0	18*	-2	-3	15*
O=C(c1cc(Cl)c(=O)n(Cc2ccccc2)c1)N1CCOCC1	-1	9.2*	2	5	-1
Cc1cc(C#N)c(C)n1-c1cc(C(F)(F)F)ccc1N1CCOCC1	-1	8.6*	0	-7	0
O=C(c1ccc([N+](=O)[O-])o1)N1CCc2ccccc21	3	10*	-5	0	2
Cc1ccccc1C(=O)NNC(=S)NC(=O)COc1ccccc1	0	13*	7	-2	0
Nc1nc(NCc2ccccc2)nc(NCCO)c1[N+](=O)[O-]	4	-7	2	5	/
CC(=C/C(=O)O)/C=C/c1ccc(Cl)o1	1	-5	5	4	/
